uPA surface inh: qHTS for Inhibitors of Cell Surface uPA Generation. cell surface uPA generation assay, qHTS. Potency, µM (highest dose often 38.3 µM), for inactives: at the top dose activity change, negative = inhibition, actives largely listed as inhibitors. actives 0.31% (n = 330,000). AID 540303, 2011; active = well fitted inhibition curve with a large enough effect; inconclusive = small, poorly fitted or top-dose-only effect; inactive = no such curve, though single readings can be large or run the other way; tested in mouse RAW 264.7 cells; note: potency is the fitted concentration of half-maximal effect; % is set by controls: 0 for no effect and ±100 for the full control effect; nearly all actives have a fitted effect of over 55% in size
TDP1 block: qHTS Assay for Inhibitors of Tyrosyl-DNA Phosphodiesterase (TDP1) | recombinant TDP1, AlphaScreen DNA substrate cleavage | Potency, µM (titrated, usually from 130 µM), inactives show at the top dose activity change, negative = inhibition, hits mostly inhibitors | AID 485290, 2010 | actives 0.28% (n = 350,000); note: potency is the fitted concentration of half-maximal effect; % is set by controls: 0 for no effect and ±100 for the full control effect; nearly all actives have a fitted effect of over 40% in size
Target sequence (Q9NUW8 whole entry, looked up): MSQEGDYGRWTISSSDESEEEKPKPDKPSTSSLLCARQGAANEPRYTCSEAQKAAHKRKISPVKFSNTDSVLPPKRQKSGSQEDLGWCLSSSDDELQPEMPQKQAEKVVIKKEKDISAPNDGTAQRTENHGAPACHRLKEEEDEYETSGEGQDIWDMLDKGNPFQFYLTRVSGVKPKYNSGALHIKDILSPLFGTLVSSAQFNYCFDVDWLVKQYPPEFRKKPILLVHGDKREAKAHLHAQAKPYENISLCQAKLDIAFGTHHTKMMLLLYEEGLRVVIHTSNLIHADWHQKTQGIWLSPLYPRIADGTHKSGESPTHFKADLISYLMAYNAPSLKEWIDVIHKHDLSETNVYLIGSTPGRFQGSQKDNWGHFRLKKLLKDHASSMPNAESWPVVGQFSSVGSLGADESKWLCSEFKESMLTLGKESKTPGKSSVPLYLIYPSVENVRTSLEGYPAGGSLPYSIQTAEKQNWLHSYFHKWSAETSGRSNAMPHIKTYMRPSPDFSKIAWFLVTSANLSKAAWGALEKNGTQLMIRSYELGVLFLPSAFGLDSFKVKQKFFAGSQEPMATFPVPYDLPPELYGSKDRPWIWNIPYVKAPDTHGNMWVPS
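Here, a 5' biotin and 3' phosphotyrosine-FITC DNA oligonucleotide reports Tdp1 activity: intact substrate bridges AlphaScreen beads, while cleavage leaves a 3' phosphate and drops signal. All incubations at room temperature.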
TDP1 cell CPT: qHTS for Inhibitors of human tyrosyl-DNA phosphodiesterase 1 (TDP1): qHTS in cells in presence of CPT; AID 686979, 2013; actives 12% (n = 420,000); chicken DT40 Tdp1-/-;hTDP1 cells + 20 nM CPT, ATP luminescence, 48 h; Potency, µM (series often up to 46.2 µM), for the others: top-dose activity change, negative = growth inhibition, actives largely listed as inhibitors; note: potency is the fitted concentration of half-maximal effect; % is set by controls: 0 for no effect and ±100 for the full control effect; nearly all actives have a fitted effect of over 55% in size
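Chicken DT40 Tdp1-/- cells stably complemented with human TDP1 were seeded at 400 cells/well in medium containing 20 nM camptothecin, exposed to pin-transferred compounds, and grown at 37 °C for at least 48 hr. Viability was read as ATP luminescence.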
miR-21 reporter: qHTS Assay for Modulators of miRNAs and/orActivators of miR-21 | HeLa miR-21 FLuc reporter, luciferase, 48 h | Potency, µM (doses to about 38.3 µM), for the others: at the top dose activity change, positive = activation, hits mostly activators | 340,000 tested, under 10 active;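 note: % of control where 0% means no effect; miR-21 action dims this reporter so a rising signal means less miR-21 action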
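HeLa miR-21-FLuc reporter line, endogenous miR-21; 2000 cells/well in DMEM/10% FBS; compound titration up to ~40uM final, 48 h, 37 degree Celsius; luciferase detection reagent, 15 min lysis, CCD luminescence.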
TDP1 cell noCPT: qHTS for Inhibitors of human tyrosyl-DNA phosphodiesterase 1 (TDP1): qHTS in cells in absence of CPT | actives 15% (n = 420,000) | Potency, µM (titrated, usually from 46.2 µM), for inactives: at the highest dose activity change, negative = growth inhibition, most hits filed as inhibitors | DT40 Tdp1-/- hTDP1 cells, no CPT, ATP luminescence, 48 h; note: potency is the fitted concentration of half-maximal effect; % is set by controls: 0 for no effect and ±100 for the full control effect; nearly all actives have a fitted effect of over 55% in size
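Chicken DT40 Tdp1-/- cells stably complemented with human TDP1 were seeded at 400 cells/well with DMSO in place of 20 nM camptothecin. After compound pinning, cells grew at least 48 hr at 37 °C; viability read by CellTiter-Glo luminescence.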
Numbers without * were called inactive; ? = inconclusive; nt = no result shown; [ ] = dose if it differs, or a comment. This is a sample that favours compounds with a hit; in the whole collection about 16% have one here. Unless noted, calls come from the whole dose curve; as a rule, active = well fitted curve in the direction sought with a large enough effect; inconclusive = small, poorly fitted or top-dose-only effect, or another doubt; inactive = no such curve, though single readings can be large; an effect the other way counts as inactive or inconclusive.

SMILES	uPA surface inh	TDP1 block	TDP1 cell CPT	miR-21 reporter	TDP1 cell noCPT
O=S(=O)(c1ccc(Oc2ccc3c(c2)OCO3)c(S(=O)(=O)N2CCOCC2)c1)N1CCOCC1	nt	2%	0.89µM*	nt	11µM*
CN1CCN(C(=O)CCCN2C(=O)/C(=C/c3ccc(Cl)cc3)SC2=S)CC1	?	6%	15µM*	nt	12µM*
CC1CN(C(=S)Nc2ccc(F)cc2F)CC(C)O1 (stereo not drawn)	-20%	2%[56.1 µM]	9%	-4%	6%
COc1ccc(N2CC(C(=O)Nc3nnc(SCC(=O)N4CCCC4)s3)CC2=O)cc1 (stereo not drawn)	8%	1%	-4%	1%	-3%
CCc1ccc(CNCc2ccc(OCC(O)CN(C)Cc3ccccc3)cc2)nc1 (stereo not drawn)	-9%	6%	16µM*	26%	23µM*
Fc1ccc(C(c2nnnn2C2CCCCC2)N2CCCC2)cc1 (stereo not drawn)	4%	6%	-1%	-5%	-25%
O=S(=O)(c1ccc(N2CCN(Cc3ccccc3)CC2)nc1)N1CCCC1	4%	1%	16µM*	nt	?
COc1ccccc1NC(=O)Cn1ccn(-c2cc(C)cc(C)c2)c(=O)c1=O	nt	-3%	1%	0%	-10%
CCCNC(=O)c1ccc(Cn2c(=O)c3cccn3c3cccnc32)cc1	nt	0%	3%	-20%	7%
NNC(=O)c1sccc1OCc1ccc(F)cc1	-3%	2%	7%	-15%	?
Cc1cccc(OCCCn2ccnc2)c1	nt	3%	21µM*	-1%	?
CCn1c(=O)cc(OCC(=O)N2CCN(c3cccc(Cl)c3)CC2)c2ccccc21	nt	5%	23µM*	3%	15µM*
CSc1ccc(/C=N/N(C)S(=O)(=O)c2ccc(C)cc2)cc1	-5%	nt	?	10%	7.3µM*
CC(C)C(NS(=O)(=O)c1ccccc1)C(=O)N1CCCCCC1 (stereo not drawn)	2%	7%	6%	-3%	1%
O=C1CCCC/C=C\C[C@H](CC(=O)N(CCO)Cc2ccccc2)C(=O)N[C@@H](Cc2ccccc2)CO1	-8%	2%	?	nt	?
COc1ccc(Cl)cc1NC(=O)CCCn1c(C)c2cnn(-c3ccccc3)c(=O)c2c1C	nt	3%	23µM*	18%	?
CCN(CC)CCN1C2=C(C(=O)CC(C)(C)C2)C(c2cccc(F)c2)C2=C1CC(C)(C)CC2=O	2%	0%	-28%	1%	?
CN1CCN(Cc2c(O)ccc3cc(-c4ccc(Cl)cc4)c(=O)oc23)CC1	nt	3%	23µM*	-20%	?
CCCCCCC(=O)N1C/C=C\C(c2ccc(OC)cc2)N(Cc2ccc(F)cc2)C(=O)C1 (stereo not drawn)	-10%	6%	?	17%	23µM*
Cc1ccc(S(=O)(=O)NC(Cc2ccccc2)C(=O)NN)cc1 (stereo not drawn)	-1%	nt	0%	0%	-1%
COc1ccc(C(=O)NC2CC2)cc1OC1CCN(Cc2ccc(F)cc2Cl)CC1	-7%	nt	?	nt	18µM*
CCCCCn1c(=O)[nH]c2cc(C(=O)N3CCN(c4cccc(Cl)c4)CC3)ccc2c1=O	nt	6%	10µM*	20%	?
COc1ccc(NC(=O)c2oc3ccccc3c2CSC)cc1S(=O)(=O)N1CCOCC1	3%	-1%	11%	nt	-3%
CC(C)CC(COCc1ccc(C(F)(F)F)cc1)N1CCN(C(=O)c2ccc(C(F)(F)F)cc2)CCC1=O (stereo not drawn)	?	-4%	?	7%	?
CCOc1ccc(NC(=O)Cn2c(=O)n(Cc3ccc(C(=O)NCc4ccc(C)cc4)cc3)c(=O)c3ccccc32)cc1	nt	2%	16µM*	0%	15µM*
SMILES	uPA surface inh	TDP1 block	TDP1 cell CPT	miR-21 reporter	TDP1 cell noCPT
COc1cccc(-c2cc(NC=O)c3ncc(-c4ccc(OC)c(OC)c4)n3c2)c1	nt	nt	5.2µM*	nt	4.1µM*
CNC(=O)/C(C#N)=c1\s/c(=C/C(=O)OC)c(=O)n1-c1ccccc1	-5%	3%	?	-1%	-30%
NC1=NC(=O)/C(=C\c2ccsc2)S1	2%	2%	-8%	-1%	3%
O=S(=O)(c1ccccc1)[C@@]1(c2ccc(Br)cc2)C[C@@H]2ON=C(c3cccc(Br)c3)[C@@H]2C1	8%	-3%	?	nt	18µM*
CCc1ccccc1NC(=O)c1ccc(F)c(S(=O)(=O)N2CCN(c3ccccc3OC)CC2)c1	nt	3%	15µM*	17%	13µM*
Cc1ccc2nc(C)cc(C(=O)OCC(=O)c3ccc(Cl)c([N+](=O)[O-])c3)c2c1	-2%	6%	16µM*	1%	?
COC(=O)[C@@]12C[C@@H](CC(=O)NCCC(C)C)C(=O)N(Cc3cccc4ccccc34)C1=CCC(C)(C)C2	nt	nt	?	nt	21µM*
COc1ccnc(N=CNOCc2ccc(C)cc2)c1C#N	2%	-2%	-4%	-12%	-17%
c1csc(CNc2nc3ccccc3n2CCN2CCOCC2)c1	-1%	5%	-21%	-2%	-6%
COc1ccc(C(C)=O)cc1CSc1nnc(Nc2ccc(C)cc2)s1	9%	3%	?	16%	23µM*
CCCCc1c(C)nc2c(-c3ccc(OC)cc3)c(C)[nH]n2c1=O	nt	7%	16µM*	0%	10µM*
CCCCOCCCNC(=O)N[C@@H](CCSC)C(=O)OC	nt	4%	-23%	-2%	3%
CCN(CC)CCn1c(NCc2cc(OC)ccc2OC)nc2ccccc21	1%	0%	?	-4%	?
C=CCC(C)(O)C#Cc1ccccc1 (stereo not drawn)	nt	2%	nt	nt	nt
CCC(Sc1nc2sc(C(=O)OC)c(C)c2c(=O)n1N)C(=O)NCC1CCCO1 (stereo not drawn)	-4%	1%	-11%	-11%	?
CCOc1cc(/C=C2\SC(=N)N(c3nonc3N)C2=O)ccc1OCC(N)=O	2%	3%	?	-8%	?
CC(C)N1CCc2c(sc(NC(=O)Cc3ccccc3)c2C(N)=O)C1	-5%	nt	-7%	0%	-22%
Cc1ccc(OCCn2ccnc2)c(C)c1	16%	6%	-9%	-2%	9%
Cc1ccc(C(=O)N/N=C\c2ccccc2[N+](=O)[O-])cn1	?	6%	-1%	-27%	14%

Screening results deposited in PubChem BioAssay by National Center for Advancing Translational Sciences (NCATS).
